Assay outcomes (PubChem BioAssay)
NPSR antag: antagonists of human neuropeptide S receptor cAMP signaling; Potency, µM (series often up to 38.3 µM), usual class: inhibitors; Q6W5P4; CHO-NPSR cells, cAMP TR-FRET, antagonist mode; 220,000 tested, 1% active; further: nearly all actives have a fitted effect of over 50% in size
Target sequence (Q6W5P4 whole entry, looked up): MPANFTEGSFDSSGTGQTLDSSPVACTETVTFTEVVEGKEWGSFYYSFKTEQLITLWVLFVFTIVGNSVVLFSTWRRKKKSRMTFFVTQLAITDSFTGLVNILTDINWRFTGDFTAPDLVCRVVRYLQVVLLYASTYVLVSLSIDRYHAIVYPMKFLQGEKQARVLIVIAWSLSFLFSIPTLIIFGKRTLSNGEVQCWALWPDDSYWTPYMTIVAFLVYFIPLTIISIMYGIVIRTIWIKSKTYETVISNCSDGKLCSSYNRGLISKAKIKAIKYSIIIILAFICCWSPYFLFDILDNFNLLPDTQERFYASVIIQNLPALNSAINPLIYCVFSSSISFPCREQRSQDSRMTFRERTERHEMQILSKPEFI
IMPase inh: membrane-permeable compound that blocks inositol monophosphatase. P97697. CHO-M1 cells, IP1 accumulation, HTRF TR-FRET ratio. inhibition (IP1 accumulation), % at 46.1 µM. AID 901. 120,000 tested, under 10 active; active means well fitted curve in the direction sought with a large enough effect in the signal ratio, not every such curve was filed as active; inconclusive means small, poorly fitted or top-dose-only effect, or a change in a side signal; inactive means no such curve, though single readings can be large or run the other way; the % refers to the signal ratio;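 further: cells stimulated with carbachol in lithium chloride buffer; higher means more IMPase inhibition seen as more IP1 and lower FRET ratio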
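CHO-M1, 2000 cells/well, cultured 16–30 h; cpd up to 46 uM; carbachol (50 uM solution, stimulation buffer w/ 50 mM LiCl, pH 7.4), 30 min 37C; IP-One TR-FRET, 10 min RT; Ex 320/Em 665, 620; Hill-fit AC50.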
ALDH1A1 inh: inhibitors of human aldehyde dehydrogenase 1A1; Purified ALDH1A1, NADH fluorescence, propionaldehyde substrate; Potency, µM (highest dose often 75.3 µM), usual class: inhibitors; 220,000 tested, 7.3% active; AID 1030; active means well fitted inhibition curve with a large enough effect, not every such curve was filed as active; inconclusive means small, poorly fitted or top-dose-only effect, or another doubt; inactive means no such curve, though single readings can be large or run the other way
HPGD inh: HPGD (human) dehydrogenase inhibition. P15428. purified HPGD, NADH fluorescence kinetic, PGE2 substrate. Potency, µM, actives largely listed as inhibitors. 150,000 tested, 4.3% active. AID 894; active means well fitted inhibition curve with a large enough effect, not every such curve was filed as active; inconclusive means small, poorly fitted or top-dose-only effect, or another doubt; inactive means no such curve, though single readings can be large or run the other way
Target sequence (P15428 whole entry, looked up): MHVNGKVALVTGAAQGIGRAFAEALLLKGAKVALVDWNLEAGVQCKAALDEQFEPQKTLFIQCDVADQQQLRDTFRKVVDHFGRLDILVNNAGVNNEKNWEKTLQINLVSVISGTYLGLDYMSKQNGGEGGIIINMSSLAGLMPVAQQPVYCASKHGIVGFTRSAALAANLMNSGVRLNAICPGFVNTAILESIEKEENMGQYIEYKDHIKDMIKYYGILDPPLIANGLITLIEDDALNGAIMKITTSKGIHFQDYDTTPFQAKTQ
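NADH formation kinetics: reaction with 30 uM PGE2 and 1 mM NAD+ (final), 20 nM enzyme, Tris-HCl pH 8 with Tween 20, after 15 min compound preincubation at room temperature. Fluorescence change, last versus first of five reads.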
ALOX12 inhib: inhibitors of human 12-lipoxygenase (ALOX12); P18054; purified 12-hLO, xylenol orange hydroperoxide absorbance; Potency, µM (highest dose often 57.1 µM), usual class: inhibitors; 150,000 tested, 0.12% active; AID 1452; further: nearly all actives have a fitted effect of over 55% in size
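Xylenol orange chromogenic assay: hydroperoxide from 12hLO oxidises Fe(II), giving red-shifted Fe(III)-XO absorbance. Conditions: 150 nM enzyme, 40 uM arachidonic acid, 25 mM Hepes pH 7.0, 0.01% Triton X-100, 30 min, room temperature.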
IMPase Li cell: IMPase inhibition in cells with lithium potentiation; CHO-M1 cells, IP1 TR-FRET (IP-One), carbachol + lithium; Potency, µM (top dose mostly 59.4 µM), most hits filed as inhibitors; 210,000 tested, 0.35% active; AID 1457;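 further: IP1 builds up when IMPase is blocked and the TR-FRET signal falls; nearly all actives have a fitted effect of over 50% in size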
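Readout is a homogeneous TR-FRET IP1 immunoassay (Ex 320, Em 665 and 620), where raised cytosolic IP1 lowers signal. Cells were CHO-M1 treated 30 min at 37C with test compounds plus a little lithium; AC50 values came from Hill-equation fitting.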
Hits are given with their value; 0 = inactive; ? = inconclusive; - = not tested or not shown; [ ] = dose if it differs, or a comment. Only some compounds are listed: those with a hit (about 8.9% of all), similar ones and a draw of the others. Unless noted, the call rests on the fitted dose curve; in most records, active means well fitted curve in the direction sought with a large enough effect; inconclusive means small, poorly fitted or top-dose-only effect, or another doubt; inactive means no such curve, though single readings can be large; an effect the other way counts as inactive or inconclusive.

SMILES	NPSR antag	IMPase inh	ALDH1A1 inh	HPGD inh	ALOX12 inhib	IMPase Li cell
COC(=O)c1ccc(/C=N/OCC(=O)NC2CCCC(C)C2C)cc1 (stereo not drawn)	?	0	0	11µM	0	0
O=C(O)CSc1ncnc2c1oc1ccccc12	0	0	0	-	0	-
CCC(Sc1nnc2c3ccccc3n(CC)c2n1)C(=O)Nc1sc2c(c1C#N)CCCC2 (stereo not drawn)	0	0	18µM	0	0	0
Cc1ccc(C(=O)CCC2CCCCC2=O)cc1 (stereo not drawn)	0	0	0	0	0	0
C[C@@H]1C=C(C(=O)O)O[C@H](OCc2ccc(CO)cc2)C1	0	-	?	-	-	0
COc1ccc(C(=S)N(C)C)cc1OC	0	0	?	10µM	0	0
O=C(c1ccccc1C(=O)N1CCN(c2ccccc2)CC1)N1CCN(c2ccccc2)CC1	0	0	?	0	0	0
COc1ccc(/C=C2\C(=O)ON=C2c2cccc([N+](=O)[O-])c2)cc1	?	-	18µM	-	-	0
C=C(C)C(=O)NNc1ccccc1	0	-	22µM	-	-	0
CN1CCN(C(=O)C2=C[C@H](C(C)(C)C)C[C@H](OCCCCO)O2)CC1	0	-	0	-	-	0
Cc1nc2cc(-c3cccs3)nn2c(NCC(C)(C)CN(C)C)c1C	?	-	?	-	-	0
CC(=O)N1c2c(cc(Br)cc2S(=O)(=O)N2CCN(C(=O)c3ccco3)CC2)CC1C (stereo not drawn)	0	0	0	14.1µM	0	0
O=C(O)/C=C\c1c2ccc(=O)c(O)c-2oc2c(O)c(O)ccc12	-	-	0[13.5 µM]	2.8µM	0[11.4 µM]	0
[ClH+][Cu][ClH+].[Cu].[OH2+]c1ccc2ccccc2c1CN1CCCCC1.[OH2+]c1ccc2ccccc2c1CN1CCCCC1	-	-	1.8µM	0	-	0
Nc1nc(NCCO)nc(NCC2CCCO2)c1[N+](=O)[O-] (stereo not drawn)	0	-	0	0	0	0
COc1cccc(NC(=O)CN(c2ccc3c(c2)OCO3)S(C)(=O)=O)c1	0	-	0	-	-	0
COc1cc2c(cc1OC)C(CC#N)=NC(C)(C)C2	0	0	2µM	0	0	0
Cc1ccc(S(=O)(=O)N(C)Cc2ccc(C(=O)NN=C3C4CC5CC(C4)CC3C5)cc2)cc1	0	0	0.5µM	-	0	-
O=c1cc2oc3cc(O)c(O)cc3c(-c3ccccc3O)c-2cc1O	0[7.67 µM]	-	-	-	-	-
Cn1c(=O)cc(SCC(=O)NCC2CCCO2)c2ccccc21 (stereo not drawn)	?	0	12.6µM	-	0	-
S=C(NC1CCCCC1)NN(c1ccccc1)c1ccccc1	0	-	0	0	0	0
O=C(CN1CCCCCC1)Nc1ccccc1	0	-	7.94µM	-	-	0
O=C(CN1CCN(c2ccc(F)cc2)CC1)c1ccc2c(c1)OCO2	0	0	8.9µM	0	0	0
O=c1c(-c2ccccc2)coc2cc(O)cc(O)c12	-	-	11.2µM	6.31µM	11.2µM	0
CCCc1cc2c(cc1NC(=O)c1ccc(C(C)(C)C)cc1)OCO2	0	0	?	0	0	0
SMILES	NPSR antag	IMPase inh	ALDH1A1 inh	HPGD inh	ALOX12 inhib	IMPase Li cell
O=C(NC(=S)Nc1ccc(N2CCCCC2)c(Cl)c1)c1ccc2c(c1)OCCO2	?	0	10µM	?	?	0
O=C(O)CSc1cc(C(=O)c2ccccc2O)cn2c(=O)c3c(-c4ccccc4)csc3nc12	0	-	3.5µM	-	-	0
C/C(=N\Nc1nc(-c2ccccc2)cs1)c1cccs1	0	-	?	0	0	0
COc1ccc(NC(=O)C2CCC(CNS(=O)(=O)c3cccs3)CC2)cc1OC (stereo not drawn)	0	0	5.01µM	-	-	0
CCn1nc(C)c(NC(=O)CCSc2nc(-c3ccco3)cc(C(F)(F)F)n2)c1C	0	0	28µM	?	0	0
Fc1ccc(CSc2ccc3nnc(-c4ccccn4)n3n2)cc1	0	-	0	-	-	0
O=C(N1CCN(c2ccccc2)CC1)C(F)(F)C(F)(F)F	0	0	0	0	0	0
O=C(CN1CCCC1)Nc1ccc(F)cc1	0	-	25.1µM	-	-	0
Cc1ccc(NC(=O)Cc2nnc(SCC(=O)c3ccc(Br)cc3)n2C)cc1Cl	0	0	0	0	0	0
COCCOC(=O)C1=C(C)NC(=O)NC1/C=C/c1ccccc1 (stereo not drawn)	0	-	0	0	0	0
COc1ccc(CNC(=O)CN2C(=O)C3C4C=CC(C4)C3C2=O)cc1 (stereo not drawn)	0	-	?	-	-	0
Cc1cccc(C)c1NC(=O)COC(=O)c1ccc(N2CCCC2)c([N+](=O)[O-])c1	0	-	0	0	0	0
Cc1ccc2c(CN3CCN(C(=O)c4ccco4)CC3)cc(=O)oc2c1C	0	-	25.1µM	-	-	0
COc1ccc(NC(=O)Nc2cccs2)cc1OC	0	0	22.4µM	0	0	0
O=C(Nc1ccc(Cl)cc1C(=O)O)c1ccc2c(c1)C(=O)N(Cc1ccco1)C2=O	0	-	3.77µM	?	0	0
CC(C)CN1C(=O)C(=Nc2cccnc2)c2ccccc21	0	-	1µM	-	-	0
CCNC(=S)NNC(=S)NCc1ccccc1	0	-	0	28µM	?	0
COc1ccc2c(c1)C=C(C(=O)OCc1cccnc1)CO2	0	-	8.9µM	-	-	0
CC(C)Cc1nc2oc3c(Cl)ncnc3c2c2c1CCCC2	0	-	-	-	-	-
CC(C)CCNC(=O)c1ccc(CS(=O)(=O)Cc2ccccc2F)o1	0	-	0	-	-	0
Cc1cc(SCC(=O)Nc2ccccc2)n2ncc(-c3ccccc3)c2n1	0[7.67 µM]	-	-	-	-	-
CCN1C(=O)CC(N2CCC(Cc3ccccc3)CC2)C1=O (stereo not drawn)	0	0	0	0	0	0
CC(C)C(=O)c1cn(CC(=O)NCC2CCCO2)c2ccccc12 (stereo not drawn)	0	0	22.4µM	0	0	0
Cc1ccccc1Nc1nc(-c2sc(NC(=O)c3cccc(Cl)c3)nc2C)cs1	0	0	18µM	0	0	0
O=C(CNC(=O)c1ccco1)N=Nc1c(O)n(CCc2ccccc2)c2ccccc12	0	-	-	-	-	-
Cc1cccc(C)c1OCC(=O)Nn1c(=O)[nH]c2ccccc2c1=O	0	-	0	-	-	0
c1ccc(CSc2nnnn2-c2ccccc2)cc1	0	0	?	0	0	0
CC(C)Cn1cc(C(=O)NCc2cccs2)c2c3ccccc3n(C)c2c1=O	0	0	1µM	-	0	-
N#Cc1ccc(-c2ccc(F)cc2)nc1SCC(=O)Nc1sc2c(c1C#N)CCC2	?	0	25µM	?	0	?
